Source: PubChem BioAssay (Tox21)
Several values for one entry are separate records, joined by “and”; a condition that tells them apart may be missing. Identical values can stand only once. Inconclusive results are not listed. Activity calls are given as the source filed them. Unless noted, the call rests on the fitted dose curve; in most records, active means well fitted curve in the direction sought with a large enough effect in the repeat runs; inconclusive means weak or mixed curves; inactive means no such curve, though single readings can be large; an effect the other way counts as inactive or inconclusive.

How the values were obtained:
[1] = qHTS assay for small molecule agonists of the p53 signaling pathway (AID 651631; calls by dose curve; further: nearly all actives have a fitted effect of over 15% in size; further: potency means the concentration at half of the fitted maximal effect); details: HCT-116 p53RE-bla reporter, beta-lactamase FRET ratio, 16 h; series mostly up to 73.3 µM
Outline: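 Read-out is beta-lactamase FRET fluorescence measured 2 h after substrate addition at room temperature, in HCT-116 cells with a p53 response element-driven reporter exposed to compounds for 16 h at 37 °C.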

[2] = qHTS assay for small molecule agonists of the p53 signaling pathway - cell viability (AID 651633; calls by dose curve; further: nearly all actives have a fitted effect of over 30% in size; further: potency means the concentration at half of the fitted maximal effect); details: p53RE-bla HCT-116 viability, ATP luminescence, 16 h; series mostly up to 83.3 µM
Outline: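 p53RE-bla cells were treated with compound for 16 hours at 37 C. Cytotoxicity was then measured as CellTiter-Glo luminescence after 30 min at room temperature.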

[3] = qHTS assay for small molecules that induce genotoxicity in human embryonic kidney cells expressing luciferase-tagged ATAD5 - cell viability (AID 651634; calls by dose curve; further: nearly all actives have a fitted effect of over 25% in size; further: potency means the concentration at half of the fitted maximal effect); details: HEK293T ATAD5-luc cells viability, CellTiter-Fluor, 15.5 h; series mostly up to 83.3 µM
Outline: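 15.5 hr compound or vehicle exposure of HEK293T cells expressing luciferase-tagged ATAD5 at 37C; live-cell protease activity is read by fluorescence after 30 min of CellTiter-Fluor.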

[4] = qHTS assay for small molecule disruptors of the mitochondrial membrane potential - cell viability (AID 720634; calls by dose curve; further: nearly all actives have a fitted effect of over 20% in size; further: potency means the concentration at half of the fitted maximal effect); details: HepG2 viability, ATP luminescence (CellTiter-Glo), 1 h; series mostly up to 83.2 µM
Outline: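 In this qHTS format, HepG2 cells plated overnight were pinned with compound, incubated 1 hr, and assayed for ATP luminescence with CellTiter-Glo after m-MPI dye addition.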

[5] = qHTS assay to test for compound auto fluorescence at 590 nm (red) in HepG2 cells (AID 720674); details: HepG2 autofluorescence, red 540/590 nm, 1 h; series mostly up to 91.3 µM
Outline: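 Seeding: 2,000 HepG2 cells/well, MEM/10% FBS, overnight 37 C. Dosing: compound vs DMSO. Incubation: 1 hr, 37 C, 5% CO2. Read: fluorescence 540 ex/590 em, Rose Bengal sodium as red reference.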

[6] = qHTS assay to test for compound auto fluorescence at 535 nm (green) in HepG2 cells (AID 720675); details: green autofluorescence 485/535 nm, 1 h; series mostly up to 91.3 µM
[7] = qHTS assay to test for compound auto fluorescence at 460 nm (blue) in HEK293 cells (AID 720678); details: blue autofluorescence 405/460 nm; series mostly up to 91.3 µM
Outline: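 Triamterene serves as the blue fluorophore standard. Compound signal at 405/460 nm is read in HEK293 wells (2,000 cells, 10% dialyzed FBS) after overnight treatment at 37C.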

[8] = qHTS assay to test for compound auto fluorescence at 590 nm (red) in HEK293 cells (AID 720679); details: red autofluorescence 540/590 nm; series mostly up to 91.3 µM
Outline: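 We plated HEK293 cells in 10% dialyzed FBS medium, let them adhere for 4-5 hr, then added 23 nL compound. Overnight at 37C and 5% CO2 preceded fluorescence measurement at 540/590nm.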

[9] = qHTS assay to test for compound auto fluorescence at 535 nm (green) in HEK293 cells (AID 720680); details: green autofluorescence 485/535 nm; series mostly up to 91.3 µM
[10] = qHTS assay to test for compound auto fluorescence at 460 nm (blue) in HEK293 cell free culture (AID 720681); details: cell-free medium, autofluorescence 405/460 nm (blue); series mostly up to 91.3 µM
Outline: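 Compounds were added to cell-free DMEM with 10% FBS and fluorescence read directly. The blue channel used 405 nm excitation and 460 nm emission, with triamterene as the reference fluorophore.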

[11] = qHTS assay to test for compound auto fluorescence at 535 nm (green) in HEK293 cell free culture (AID 720682); details: cell-free medium, green autofluorescence 485/535 nm; series mostly up to 91.3 µM
Outline: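 Fluorescein serves as the green reference fluorophore; each compound's intrinsic emission at 535 nm (excitation 485 nm) is reported as an equivalent amount of that dye, measured in serum-containing DMEM without cells.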

[12] = qHTS assay to test for compound auto fluorescence at 590 nm (red) in HEK293 cell free culture (AID 720683); details: cell-free medium autofluorescence, Ex540/Em590 red; series mostly up to 91.3 µM
Outline: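 Cell-free wells of DMEM with 10% FBS received compound, and intrinsic fluorescence was read at excitation/emission 540/590 nm. Values expressed as equivalence to Rose Bengal sodium.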

[13] = qHTS assay to test for compound auto fluorescence at 590 nm (red) in HepG2 cell free culture (AID 720684); details: cell-free medium autofluorescence, red 540/590 nm; series mostly up to 91.3 µM
Outline: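 Rose Bengal sodium served as the reference for red signal. Test compounds were dispensed into serum-containing MEM (10% FBS) without cells, and plates were read at 540/590 nm.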

[14] = qHTS assay to test for compound auto fluorescence at 460 nm (blue) in HepG2 cell free culture (AID 720685); details: Cell-free culture medium, blue autofluorescence 405/460 nm; series mostly up to 91.3 µM
Outline: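 Cell-free plates of MEM plus 10% FBS received 23 nL compound or DMSO vehicle; blue-channel (405/460 nm) intensity scored against triamterene as reference fluorophore.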

[15] = qHTS assay to test for compound auto fluorescence at 535 nm (green) in HepG2 cell free culture (AID 720686); details: Cell-free medium, green autofluorescence 485/535 nm; series mostly up to 91.3 µM
[16] = qHTS assay to test for compound auto fluorescence at 460 nm (blue) in HepG2 cells (AID 720687); details: autofluorescence 405/460 nm, 1 h; series mostly up to 91.3 µM
Outline: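 HepG2 cells in MEM with 10% FBS, attached overnight at 37 C, were exposed to compound or DMSO for 1 hr at 37 C, 5% CO2. Blue fluorescence was read at 405/460 nm, with triamterene as reference fluorophore.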

[17] = target: Glucocorticoid receptor (Homo sapiens) (UniProt P04150); test: qHTS assay to identify small molecule agonists of the glucocorticoid receptor (GR) signaling pathway (AID 720691; active means well fitted activation curve with a large enough effect in the signal ratio in the repeat runs, not every such curve was filed as active; the % refers to the signal ratio); details: GR-bla HeLa, beta-lactamase reporter ratio, 18 h; series mostly up to 62.4 µM
Outline: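 Measures GR pathway activation through a GRE-beta-lactamase reporter stably integrated in HeLa cells, with 18 h compound treatment at 37 C and fluorescence detection using a FRET substrate.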

[18] = target: Glucocorticoid receptor (Homo sapiens) (UniProt P04150); test: qHTS assay to identify small molecule antagonists of the glucocorticoid receptor (GR) signaling pathway (AID 720692; active means well fitted inhibition curve with a large enough effect in the signal ratio in the repeat runs, not every such curve was filed as active; the % refers to the signal ratio; further: potency means the concentration at half of the fitted maximal effect); details: GR-bla HeLa, beta-lactamase FRET ratio, dexamethasone-stimulated, 18 h; series mostly up to 58.5 µM
Outline: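 Tox21 10K library screened in concentration-response for blockade of dexamethasone (5 nM final)-induced GRE-bla reporter activity in HeLa cells; 18 h treatment, fluorescence read.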

[19] = qHTS assay for small molecules that induce genotoxicity in human embryonic kidney cells expressing luciferase-tagged ATAD5 (AID 651632); details: HEK293T ATAD5-luciferase induction, 16 h; series mostly up to 83.3 µM; further: nearly all actives have a fitted effect of over 15% in size
Outline: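 Concentration-response screen for ATAD5 upregulation in HEK293T luciferase reporter cells; 16 hr treatment at 37C, then luminescence after 30 min with Amplite at room temperature.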

[20] = qHTS assay for small molecule disruptors of the mitochondrial membrane potential (AID 720635); details: HepG2 mitochondrial membrane potential, Mito-MPS dye ratio; series mostly up to 83.2 µM; further: potency means the concentration at half of the fitted maximal effect
Outline: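 HepG2 cells exposed to compound 1 hr at 37C, then Mito-MPS dye 30 min. Ratio read of aggregate (540/590 nm) versus monomer (490/535 nm) fluorescence.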
On the % scale 0 is the no-effect control and ±100 the full control effect.

Glucocorticoid receptor (Homo sapiens), sequence (P04150 whole entry, looked up): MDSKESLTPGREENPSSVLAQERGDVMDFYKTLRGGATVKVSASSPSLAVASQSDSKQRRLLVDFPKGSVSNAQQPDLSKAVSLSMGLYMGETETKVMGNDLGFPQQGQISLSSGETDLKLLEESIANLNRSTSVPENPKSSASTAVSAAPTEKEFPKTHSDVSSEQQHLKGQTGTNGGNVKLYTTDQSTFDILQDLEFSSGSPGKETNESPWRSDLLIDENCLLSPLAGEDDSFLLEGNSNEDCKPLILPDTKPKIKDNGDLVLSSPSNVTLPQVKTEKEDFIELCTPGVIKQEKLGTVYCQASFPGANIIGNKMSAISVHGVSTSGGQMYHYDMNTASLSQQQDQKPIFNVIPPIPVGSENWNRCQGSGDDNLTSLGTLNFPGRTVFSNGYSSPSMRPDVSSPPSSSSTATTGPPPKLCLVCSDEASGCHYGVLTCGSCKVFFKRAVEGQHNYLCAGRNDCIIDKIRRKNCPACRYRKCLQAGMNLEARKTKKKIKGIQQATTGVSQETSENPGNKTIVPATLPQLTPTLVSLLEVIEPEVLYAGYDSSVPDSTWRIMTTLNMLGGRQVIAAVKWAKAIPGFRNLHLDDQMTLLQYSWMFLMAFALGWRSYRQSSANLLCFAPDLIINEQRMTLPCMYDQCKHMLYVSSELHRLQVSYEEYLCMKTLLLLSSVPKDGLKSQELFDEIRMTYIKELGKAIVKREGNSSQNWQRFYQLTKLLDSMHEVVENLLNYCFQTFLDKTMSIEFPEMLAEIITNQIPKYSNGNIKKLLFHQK

CCCC(=O)OC(C)(C)Cc1ccccc1
inactive: Potency [1] | Potency [2] | Potency [3] | Potency [4] | Potency [5] | Potency [6] | Potency [7] | Potency [8] | Potency [9] | Potency [10] | Potency [11] | Potency [12] | Potency [13] | Potency [14] | Potency [15] | Potency [16] | Potency [17] | Potency [18]

C=C(CC)C(=O)c1ccc(OCC(=O)O)c(Cl)c1Cl
inactive: Potency [19] | Potency [3] | Potency [4] | Potency [6] | Potency [7] | Potency [8] | Potency [9] | Potency [10] | Potency [11] | Potency [12] | Potency [13] | Potency [14] | Potency [15] | Potency [17]
active: Potency [1] 11.9 µM and 9.62 µM

Oc1ccccc1O
inactive: Potency [19] | Potency [3] | Potency [4] | Potency [20] | Potency [5] | Potency [6] | Potency [7] | Potency [8] | Potency [9] | Potency [10] | Potency [11] | Potency [12] | Potency [13] | Potency [14] | Potency [15] | Potency [16] | Potency [17]
active: Potency [2] 43.8 µM and 30.6 µM

C#C[C@]1(OC(C)=O)CC[C@H]2[C@@H]3CCC4=C/C(=N/O)CC[C@@H]4[C@H]3CC[C@@]21CC
inactive: Potency [19] | Potency [5] | Potency [6] | Potency [7] | Potency [8] | Potency [9] | Potency [10] | Potency [11] | Potency [13] | Potency [14] | Potency [15] | Potency [16]
active: Potency [1] 33.5 µM | Potency [3] 18.8 µM | Potency [4] 10.6 µM | Potency [20] 13.3 µM

O=C(O)Cc1ccccc1Nc1c(Cl)cccc1Cl
inactive: Potency [1] | Potency [19] | Potency [2] | Potency [5] | Potency [6] | Potency [7] | Potency [8] | Potency [9] | Potency [10] | Potency [11] | Potency [12] | Potency [13] | Potency [14] | Potency [15]

CC(C)=CCC1=C(O)c2ccccc2C(=O)C1=O
inactive: Potency [19] | Potency [5] | Potency [6] | Potency [7] | Potency [8] | Potency [9] | Potency [10] | Potency [11] | Potency [12] | Potency [13] | Potency [14] | Potency [15] | Potency [16] | Potency [17]
active: Potency [1] 1.53 µM | Potency [3] 54.2 µM | Potency [4] 54.2 µM | Potency [20] 24.2 µM

C/C=C/C=C/COC(=O)C(C)C
inactive: Potency [19] | Potency [2] | Potency [3] | Potency [4] | Potency [20] | Potency [5] | Potency [6] | Potency [7] | Potency [8] | Potency [9] | Potency [10] | Potency [11] | Potency [12] | Potency [13] | Potency [14] | Potency [15] | Potency [17]
active: Potency [18] 34.7 µM

NC[C@H]1O[C@H](O[C@H]2[C@H](O[C@@H]3O[C@H](CO)[C@@H](O)[C@H]3O)C(O)[C@H](N)C[C@@H]2N)[C@H](N)[C@@H](O)[C@@H]1O (stereo not given in full)
inactive: Potency [1] | Potency [19] | Potency [3] | Potency [4] | fluorescence, relative to Rose Bengal [5] -0.0462% [at 18.6 µM] | fluorescence, % of fluorescein control [6] 0.155% [at 18.6 µM] | fluorescence, % of triamterene [7] -0.0357% [at 18.6 µM] | fluorescence, % of fluorescent control [8] 0.971% [at 18.6 µM] | fluorescence, % of fluorescein [9] -0.0694% [at 18.6 µM] | fluorescence, % of fluorescent control [10] -0.0104% [at 18.6 µM] | activity change [11] -0.144% [at 18.6 µM, stronger effect = higher value] | fluorescence, % of fluorescent control [12] 0.335% [at 18.6 µM] | fluorescence, % of Rose Bengal [13] -0.0591% [at 18.6 µM] | fluorescence, % of fluorescent control [14] 0.0653% [at 18.6 µM] | fluorescence, % of fluorescein control [15] -0.0227% [at 18.6 µM] | fluorescence, % of fluorescent control [16] -0.0247% [at 18.6 µM] | Potency [17] | Potency [18]
